The campaign covered roughly 360,000 compounds. About 6,000 (1.7%) were called active. A call without a number means that no potency is given here. About 8% were inconclusive and are not listed. The sample holds actives, similar compounds and a random draw of the others, so the mix is not that of the screen. The call rests on the fitted dose curve; in most records, active means well fitted cell-killing curve with a large enough effect; inconclusive means small, poorly fitted or top-dose-only effect, or effect the other way; inactive means flat fitted curve, though single readings scatter.

Our source for the Potency values is PubChem BioAssay AID686970 (National Center for Advancing Translational Sciences (NCATS), 2013).
Potency means the concentration at half of the fitted maximal effect.

The nature of this assay: qHTS for induction of synthetic lethality in tumor cells producing 2HG: qHTS for the HT-1080-NT fibrosarcoma cell line.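 Further: NT is the 2HG producing partner of a matched IDH1 knockdown line; nearly all actives have a fitted effect of over 55% in size.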 The settings on record: HT-1080-NT fibrosarcoma viability, CellTiter-Glo ATP luminescence, 48 h; series mostly up to 46.1 µM. The method in brief: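 HT-1080-NT; 750 cells/well; 5% FBS RPMI; 48 h compound, 37 degrees C; CellTiter-Glo luminescence; curve fitting and curve-class assignment.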
`CCOc1ccc(C2C(C(=O)NC)=C(C)Nc3nc4ccccc4n32)cc1OC` (stereo unspecified): the Potency result is “inactive”.

Turning to `CCC(c1nnnn1-c1ccc2c(c1)OCCO2)N1CCN(c2ccc(C(F)(F)F)cn2)CC1` (stereo unspecified), the Potency result was “inactive”.

With `CC(C)c1ccccc1OCC(O)CN(CC(O)COc1cccc2ccccc12)C(C)C` (stereo unspecified), the Potency is 18.4 µM (active).

Consider `CCC1CCCCN1CCCNC(=O)C1CCC(Cn2c(=O)[nH]c3ccccc3c2=O)CC1` (stereo unspecified), for which the Potency entry was “inactive”.

For the compound `CSc1nc(N(C)NC(=O)c2cccc(C)c2)c2ccccc2n1`, the Potency was 0.13 µM (active).

Take `C[C@@H]1CN([C@@H](C)CO)S(=O)(=O)c2ccc(C#Cc3cccc(F)c3)cc2O[C@H]1CN(C)S(=O)(=O)c1cn(C)cn1`: the Potency entry was “inactive”.

For `COc1ccc(CNC(=O)[C@H](Cc2c[nH]c3ccccc23)NC(C)=O)cc1OC`, the Potency entry is “inactive”.

As to `CCNC(=O)c1cc2c(c(-c3cccc(-c4cncnc4)c3)n1)[C@H](CCO)N(C(C)=O)C2`, the Potency entry was “inactive”.

Take `CN(Cc1c(F)cccc1Cl)C(=O)COC(=O)Cn1cnc2ccccc2c1=O`: the Potency result was “inactive”.

Take `Nc1c(C(=O)NCc2ccccc2)nnn1Cc1cccc(Cl)c1`: the Potency is 13 µM (active).

On to `CCN(CC)CCNc1ccc(Cl)cc1[N+](=O)[O-]`, for which the Potency entry is “inactive”.

For `Cc1cc(C)n(CC(O)CN(c2ccccc2)S(=O)(=O)c2ccc3ccccc3c2)n1` (stereo unspecified), the Potency entry is “inactive”.

As for `CS(=O)(=O)Nc1ccc(C2=NN(S(C)(=O)=O)C(c3cccs3)C2)cc1` (stereo unspecified), the Potency entry was “inactive”.

Consider `COc1ccc(C2CC(c3ccc([N+](=O)[O-])cc3)=NN2C(C)=O)cc1` (stereo unspecified), for which the Potency entry is “inactive”.

For `O=S1(=O)CC(N2CCN(Cc3ccccc3F)CC2)CN1Cc1cn(Cc2ccccc2)nn1` (stereo unspecified), the Potency entry was “inactive”.

Consider `COc1ccc(S(=O)(=O)N2CCCCC2c2cc(C(=O)NCc3ccc(F)cc3)no2)cc1` (stereo unspecified), for which the Potency entry was “inactive”.

In the case of `Cc1ccccc1OCCOc1ccc([N+](=O)[O-])cc1/C=N/n1cnnc1`, the Potency was 2.31 µM (active).

Regarding `Cc1ccccc1C1=N/C(=C/c2cccnc2)C(=O)O1`, the Potency result is “inactive”.

Take `CCC(C(=O)OCC(=O)Nc1c(Cl)cc(Cl)cc1Cl)c1ccccc1` (stereo unspecified): the Potency entry was “inactive”.

Consider `Cc1ccc(Cc2c(-c3ccc(Cl)cc3)nc3c4ccccc4ccn23)cc1`, for which the Potency entry was “inactive”.

As to `CCOC(=O)c1c(NC(=O)COC(=O)c2ccc(S(=O)(=O)C(F)F)cc2)sc(C(=O)N(C)C)c1C`, the Potency result is “inactive”.

For `Cc1cccc(C)c1NC(=O)CNC(=O)c1ccc(N2CCOCC2)c([N+](=O)[O-])c1`, the Potency result is “inactive”.

For the compound `CC(C)(C)OC(=O)N1CCN(C(=O)c2[nH]c(C(F)(F)F)nc2-c2ccccc2)CC1`, the Potency entry was “inactive”.

For the compound `Cc1cccc(CN2CCN(C3CN(Cc4cn(Cc5cc(C)cc(C)c5)nn4)S(=O)(=O)C3)CC2)c1` (stereo unspecified), the Potency entry is “inactive”.

As to `COc1ccc(C(CNC(=O)c2ccc(OCc3cscn3)cc2)N2CCCC2)cc1` (stereo unspecified), the Potency result was “inactive”.

As for `COc1ccccc1-n1c(SCC(=O)Nc2ccc(Cl)cc2)nc(O)c(Cc2ccccc2)c1=O`, the Potency result is “inactive”.

As to `Cc1cc(=O)oc2cc(OCC3CC(c4ccccc4Cl)=NO3)ccc12` (stereo unspecified), the Potency is 0.708 µM (active).

Regarding `CC1(C)CCSC(/C=C/c2ccccc2)=N1`, the Potency is 23.1 µM (active).

In the case of `COc1cccc(/C=N/Nc2ncc(C(F)(F)F)cc2Cl)c1O`, the Potency is 16.4 µM (active).

`COc1ccc2sc(N(CCCN(C)C)C(=O)c3ccc(S(=O)(=O)N(C)C4CCCCC4)cc3)nc2c1`: the Potency entry was “inactive”.

Turning to `CC1(C)CC(=O)C=C(c2ccc(COC(=O)c3cc(F)cc(F)c3)cc2)C1=O`, the Potency entry was “inactive”.

For `O=C(C[C@H]1C[C@@H]2c3cc(NC(=O)C4CCC4)ccc3O[C@@H]2[C@H](CO)O1)NC1CCCCC1`, the Potency result is “inactive”.

Take `CCn1c(=S)[nH]c2sc3c(c2c1=O)CCCCC3`: the Potency entry was “inactive”.

As to `CC(=NNC(=S)N1CCCCCC1)c1ccccn1`, the Potency entry was “inactive”.

Turning to `Cc1ccc(C(=O)N/C(=C/c2ccc(-c3cccc([N+](=O)[O-])c3)o2)C(=O)NCCCN(C)C)cc1`, the Potency was 14.6 µM (active).

In the case of `C=CCSC1=C(C#N)C(c2cc(Br)c(O)c(OC)c2)CC(=O)N1` (stereo unspecified), the Potency entry was “inactive”.

Regarding `COc1cc(OC)c2c(-c3cccc(-c4cccc(N)c4)c3)cc(=O)oc2c1`, the Potency was 6.51 µM (active).

Take `CCNC(=O)C1(C)CCCN(Cc2noc(-c3ccccc3OC)n2)C1` (stereo unspecified): the Potency result was “inactive”.

As to `CCc1nc2c(OCCc3cccc(OC)c3)cccn2c1N(C)C(=O)c1ccc(C)cc1`, the Potency result is “inactive”.

Regarding `COc1ccc(Cc2nnc(NC(=O)Cc3cccs3)s2)cc1`, the Potency entry is “inactive”.

For the compound `CC1(Oc2ccccc2-c2ccno2)CCN(Cc2ccc(-c3ccccc3)o2)C1` (stereo unspecified), the Potency result was “inactive”.
